Results published in PubChem BioAssay AID2842 (Southern Research Institute, 2010).
Screen size: about 24,000 compounds; about 1,200 (5%) were called active. Not shown: some 2% with an inconclusive outcome. Not all results are given here. Unmarked numbers belong to inactive results. No rule for the calls is given here.

Assay: Mycobacterium tuberculosis H37Rv growth inhibition, putative kinase inhibitor library, confirmatory dose response (AID 2842);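 also: bacteria incubated one week before Alamar blue readout; 0% = bacteria only wells and 100% = bacteria with high antibiotic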
Conditions: M. tuberculosis H37Rv growth inhibition; CC50: measured here: Vero cell cytotoxicity; inhibition: stronger effect = higher value
`CCCNC(=O)CSc1nc2c([nH]c3ccccc32)c(=O)n1-c1ccc(OC)c(OC)c1` gave an inhibition of 3.01%.
`COc1ccc(C(=O)c2cn(Cc3cccc(F)c3)c3ccccc3c2=O)cc1` gave an inhibition of -1.95%.
Work on `CC1CCc2c(sc(NC(=O)c3ccc(-c4nc5ccccc5s4)s3)c2C#N)C1` (configuration not stated) yielded an inhibition of 2.71%.
With `CCOc1cc(C(=O)Nc2nnc(-c3ccc(C)cc3)s2)cc(OCC)c1OCC` the inhibition was 12.5%.
Compound `Cc1ccc(C)c(S(=O)(=O)Nc2ccc(C(=O)N3CCOCC3)cc2)c1` has an inhibition of -13.6%.
In the case of `CCN(c1ccccc1)S(=O)(=O)c1ccc(C(=O)Nc2nc(-c3ccc(C#N)cc3)cs2)cc1`, the inhibition is reported as -5.78%.
`O=C(O)c1cc(-c2ccc(F)cc2)nc2ccccc12` gave an inhibition of -3.79%.
Work on `C=CCn1c(=O)c2c(nc(N/N=C/c3ccccc3O)n2C)n(C)c1=O` yielded an inhibition of 69.7%.
`CCn1c2c(c(=O)[nH]c1=O)C(c1ccc(O)cc1)C1=C(CC(C)(C)CC1=O)N2` (configuration not stated) showed an inhibition of -10.5%.
For `CCSC1=C(C#N)C(c2ccco2)C(C(=O)Nc2ccccc2OC)=C(C)N1` (configuration not stated), the inhibition was 13.1%.
Work on `O=C(CSc1cn(Cc2ccccc2Cl)c2ccccc12)Nc1nc2ccccc2s1` yielded an inhibition of 10.2%.
`COC(=O)c1sc2nc(N)c(C#N)c(-c3ccco3)c2c1N` gave an inhibition of -11.1%.
`O=C1NCCc2c(OCC(=O)N3CCCC3)cccc21` gave an inhibition of -13.2%.
Work on `CCN1C(=O)C2(C(C#N)=C(N)Oc3c2oc(CO)cc3=O)c2ccccc21` (configuration not stated) yielded an inhibition of -2.38%.
`O=C(CSc1ccc2nnc(-c3cccnc3)n2n1)Nc1cccc(C(F)(F)F)c1` showed an inhibition of 2.18%.
Compound `Cn1c(=O)c2c([nH]c(=S)n2Cc2ccc(F)cc2)n(C)c1=O` has an inhibition of -5.83%.
With `O=c1/c(=C/c2ccc(Br)cc2)sc2nc(-c3ccncc3)nn12` the inhibition was -4.93%.
For `Cc1ccc(S(=O)(=O)CCC(=O)Nc2nc(-c3cccc([N+](=O)[O-])c3)cs2)cc1`, the inhibition was -0.9%.
`CCC(CC)C(=O)Nc1nnc(-c2ccc(Br)cc2)s1` showed an inhibition of 5.92%.
`COc1ccc(Cl)c2sc(N3CCN(C(=O)COc4ccccc4)CC3)nc12` showed an inhibition of -14.7%.
`Fc1ccc(-c2nnc(Nc3nc4c(F)cccc4s3)o2)cc1` gave an inhibition of 35.7%.
In the case of `CSc1cccc2sc(Nc3ccccc3Cl)nc12`, the inhibition is reported as 43.9%.
`COc1cccc(N2CC(NC(=O)N3CCN(c4ccc(F)cc4)CC3)CC2=O)c1` (configuration not stated) gave an inhibition of 1.73%.
Compound `O=C(CN1N=NC2C(=O)N(c3ccc(F)c(F)c3)C(=O)C21)Nc1cccc(F)c1` (configuration not stated) has an inhibition of -18.6%.
`COc1ccc(N2C(=O)/C(=C3/C(=O)N(C)c4ccccc43)SC2=S)c(OC)c1` gave an inhibition of -6.83%.
`NC(=O)N/N=C/c1ccccc1[N+](=O)[O-]` gave an inhibition of -0.23%.
Work on `Cc1ccc(-n2nnc3c(=O)n(CC(=O)Nc4cccc(F)c4)cnc32)cc1Cl` yielded an inhibition of 5.52%.
For `O=c1[nH]c(NCCc2ccccc2)nnc1-c1ccccc1`, the inhibition was -9.26%.
For `O=C(O)/C=C/C(=O)NCc1cn(-c2ccccc2)nc1-c1ccc(Cl)cc1`, the inhibition was -11.2%.
Compound `Nc1ncnc2c1c1nc3ccccc3nc1n2CCc1ccccc1` has an inhibition of -4.35%.
Compound `COC(CNc1ncnc2c1cnn2-c1ccc(C)c(Cl)c1)OC` has an inhibition of 15.5%.
`CCOc1cccc(/C=N\NC(=O)Cn2cnc3ccccc32)c1O` showed an inhibition of -6.32%.
Compound `Cc1nnc(SCCn2c(N3CCN(Cc4ccccc4)CC3)nc3c2c(=O)[nH]c(=O)n3C)s1` has an inhibition of 4.11%.
Compound `CC(=O)Nc1ccc(NC(=O)NC2CC(=O)N(c3ccc(C)cc3)C2)cc1` (configuration not stated) has an inhibition of -0.32%.
Work on `Cc1ccc(C)c(-c2nnc(NC(=O)/C=C/c3ccccc3)o2)c1` yielded an inhibition of 75.9%.
`Cc1cccc(-c2nnn3c2nc(NCCc2ccc(S(N)(=O)=O)cc2)c2ccccc23)c1` gave an inhibition of -2.93%.
Work on `O=C(NCCO)c1ccc(CSc2nc3ccccc3c(=O)[nH]2)cc1` yielded an inhibition of -16.4%.
With `Cn1c(=O)c2c(SCC(=O)Nc3nc4ccccc4s3)nc(-c3ccc(F)cc3)nc2n(C)c1=O` the inhibition was 14.6%.
With `NC(=O)c1nc(-c2cccnc2)nc2c1[nH]c(=O)n2-c1ccc(Cl)c(Cl)c1` the inhibition was 5.29%.
`CCOC(=O)CNc1ncnc(N)c1[N+](=O)[O-]` showed an inhibition of 2.73%.
Work on `Fc1ccc2nc(Nc3ccc4c(c3)OCCO4)sc2c1` yielded an inhibition of 72.2%.
For `CC(=O)N1CCc2c(sc(NC(=O)c3ccc4ccccc4c3)c2C#N)C1`, the inhibition was 13.2%.
`CCOC(=O)c1ccc(Nc2nnc3[nH]c(=O)c4c(C)c(C)sc4n23)cc1` showed an inhibition of -12.7%.
With `COc1cc(OC)cc(C(=O)NCCc2cc3ccc(C)cc3[nH]c2=O)c1` the inhibition was -10.9%.
In the case of `CCOC(=O)N1CCN(C(c2cccnc2)c2c(O)cc(C)n(CCOC)c2=O)CC1` (configuration not stated), the inhibition is reported as 0.85%.
`COc1ccc(Cl)c2sc(N(Cc3cccnc3)C(=O)c3cccc(S(C)(=O)=O)c3)nc12` gave an inhibition of -13.3%.
With `CC(=O)Nc1ccc(NC(=O)CSc2nnc(CNC(=O)c3ccccc3)o2)cc1` the inhibition was -8.68%.
`Cn1c(=O)[nH]c(=O)c2c1nc(N1CCC(Cc3ccccc3)CC1)n2CCSc1nc2ccccc2o1` gave an inhibition of 19.9%.
With `Cc1ccc(CSc2nc3c(c(=O)[nH]c(=O)n3C)n2Cc2ccccc2Cl)cc1` the inhibition was -2.78%.
Work on `CC1CCCN(S(=O)(=O)c2ccc(C(=O)Nc3nc4ccc5ccccc5c4s3)cc2)C1` (configuration not stated) yielded an inhibition of 14.8%.
Work on `Nn1c(SCC(=O)Nc2ccc(C(F)(F)F)cc2)nncc1=O` yielded an inhibition of -15.7%.
Compound `O=C(Nc1nc(-c2ccc3c(c2)OCCO3)cs1)c1cccc(Cl)c1` has an inhibition of -0.85%.
Work on `COc1cc2nc(Nc3cccc(Cl)c3)sc2cc1OC` yielded an inhibition of 48.6%.
Compound `COc1ccc2c(c1)c(=O)c(C(=O)c1ccc(Cl)cc1)cn2CC(=O)Nc1ccc2c(c1)OCO2` has an inhibition of -1.76%.
Compound `CC(C)c1ccc(OCC(=O)N/N=C/c2ccco2)cc1` has an inhibition of 6.99%.
`CCOC(=O)c1sc2nc(-c3ccccc3)cc(-c3ccccc3)c2c1N=Cc1cc(I)cc(I)c1O` showed an inhibition of -1.26%.
With `O=c1[nH]c(NCc2ccc3c(c2)OCO3)nnc1Cc1ccc(F)cc1` the inhibition was -0.653%.
For `Nc1nc(SCC(=O)Nc2cccc(F)c2)[nH]c(=O)c1NC(=O)c1ccc(F)cc1`, the inhibition was -6.89%.
`COc1ccc(S(=O)(=O)Nc2cc3c4c(c2)CC(=O)N4CCC3)cc1` showed an inhibition of 14.8%.
For `Nc1nc(SCc2cccc(Cl)c2)[nH]c(=O)c1NC(=O)c1ccc(C(F)(F)F)cc1`, the inhibition was -5.65%.
`Cc1ccc(Nc2nc(-c3ccc(S(=O)(=O)N4CCC(Cc5ccccc5)CC4)cc3)cs2)cc1` showed an inhibition of -2.1%.
Work on `O=C1NC(=O)C(=Cc2nc(-c3ccc(Cl)cc3)n3ccccc23)C(=O)N1` yielded an inhibition of 15.3%.
In the case of `NC(=O)COc1ccc(/C=c2\sc3nc(-c4ccccc4Br)nn3c2=O)cc1`, the inhibition is reported as -6.4%.
Compound `Cc1ccc(NC(=O)c2cnc(SCC(=O)N3CCOCC3)n(C)c2=O)cc1` has an inhibition of 11.1%.
`COc1ccc(Cl)cc1C(=O)Nc1nnc(-c2ccc(Cl)cc2Cl)s1` gave an inhibition of 0.42%.
In the case of `CC1CCc2c(C(=O)Nc3ccc(OC(F)(F)F)cc3)csc2C1` (configuration not stated), the inhibition is reported as 7.32%.
Work on `CCn1c(SCCc2ccccc2)nc2c1c(=O)[nH]c(=O)n2C` yielded an inhibition of 16.5%.
Work on `O=C(O)c1ccc(Nc2nc(-c3cccnc3)nc3ccccc23)cc1` yielded an inhibition of 5.44%.
In the case of `COc1ccc(OC)c(NC(=O)c2cnc3n(c2=O)CCS3)c1`, the inhibition is reported as 10.9%.
`CCOC(=O)c1nn(-c2ccc(F)cc2)c(=O)c2c(NC(=O)C(CC)c3ccccc3)scc12` (configuration not stated) showed an inhibition of -11.7%.
With `O=C(Nc1nc(-c2nc3ccccc3s2)cs1)c1ccc2ccccc2c1` the inhibition was 3.09%.
Compound `Cc1csc(NC(=O)CSc2nnc(CNC(=O)c3cccc(C(F)(F)F)c3)o2)n1` has an inhibition of -15.1%.
With `COc1cc(C)c(S(=O)(=O)Nc2ccc(-n3c(C)nc4ccccc4c3=O)cc2C)cc1C` the inhibition was -7.48%.
For `O=C(NNc1ncnc2c1cnn2-c1cccc(Cl)c1)c1cccc(Cl)c1`, the inhibition was 85%.
In the case of `O=C(CSc1nnc2ccc(-c3cccc([N+](=O)[O-])c3)nn12)NCc1ccco1`, the inhibition is reported as 0.47%.
In the case of `CS(=O)(=O)c1ccc([N+](=O)[O-])c(NCCCC(=O)O)c1`, the inhibition is reported as -6.3%.
With `CCOc1ccccc1NC(=O)CSc1nnc(C)c(=O)n1N` the inhibition was -13.8%.
With `O=C(Nc1nnc(-c2cccs2)o1)C(c1ccccc1)c1ccccc1` the inhibition was 9.32%.
With `C#CCn1c(=NC(=O)c2cccc([N+](=O)[O-])c2)sc2cccc(F)c21` the inhibition was 13.5%.
Compound `CCOC(=O)N1CCc2c(sc(NC(=O)c3ccc(Br)s3)c2-c2nc3ccccc3s2)C1` has an inhibition of 4.21%.
In the case of `Cn1c(=O)[nH]c(=O)c2c1nc(SCC(N)=O)n2CC(O)COc1ccc(Cl)cc1` (configuration not stated), the inhibition is reported as -5.17%.
`Nc1nc2c(s1)CCCC2` gave an inhibition of 16.9%.
Compound `COC(=O)C(C)Sc1nnc(Cc2cc(=O)[nH]c(=O)[nH]2)n1-c1ccc(Cl)cc1` (configuration not stated) has an inhibition of -6.18%.
Compound `Cc1ccc(-n2c(=O)[nH]c3c(C(N)=O)nc(-c4ccc(C(C)C)cc4)nc32)cc1C` has an inhibition of -7.6%.
For `COc1ccc(-n2nc3c(c2NC(=O)Cc2cccs2)CSC3)cc1`, the inhibition was -3.68%.
For `Cc1cccc(NC(=O)C2C(=O)CN(c3ccccc3)C2=O)c1` (configuration not stated), the inhibition was -3.29%.
Compound `O=C(/C=C/c1ccccc1Cl)Nc1nc(-c2nc3ccccc3s2)cs1` has an inhibition of -0.67%.
